Eleven compounds from ChEMBL document CHEMBL1157539, “Thousands of chemical starting points for antimalarial lead identification” (Nature, 2010) can be followed below.

A word on the Inhibition: it is the share of the control response that was lost under treatment.

What all share (assay type): functional
Assay [1] deals with Plasmodium falciparum. Nature of the assay: GSK_TCMDC: Inhibition of Plasmodium falciparum 3D7 in whole red blood cells, using parasite LDH activity as an index of growth. Test compounds present at 2uM.
Assay [2] relates to Plasmodium falciparum. Put plainly: GSK_TCMDC: Inhibition of Plasmodium falciparum Dd2 in whole red blood cells, using parasite LDH activity as an index of growth. Test compounds present at 2uM.
In assay [3] the test system is HepG2. Nature of the assay: GSK_TCMDC: Percent inhibition of human HepG2 cell line. Test compounds present at 10uM.

As to `O=[N+]([O-])c1ccc2nc(Nc3cccc(C(F)(F)F)c3)c(Nc3cccc(C(F)(F)F)c3)nc2c1`, the Inhibition in assay [1] turned out to be 100%; in assay [2], 99%; in assay [3], 0%.

On to `Cl.O=S(=O)(Nc1ccc2nccc(N3CCNCC3)c2c1)c1ccc2oc3ccccc3c2c1`, for which the Inhibition is 100% in assay [1], 2% in assay [2] and 16% in assay [3].

`CN1CCN(c2ccnc3ccc(NC(=O)Nc4cccc(C#N)c4)cc23)CC1`: the Inhibition in assay [1] is recorded as 99%; in assay [2], 96%; in assay [3], 11%.

As to `Cc1cccc2nc(-c3ccc(-c4cccc(NC(=O)c5cccc(C(N)=O)c5)c4)cc3)[nH]c12`, the Inhibition turned out to be 84% in assay [1], 87% in assay [2] and 14% in assay [3].

For the compound `Cc1ccc2ncc(Cl)c(CCN3CCC(NCc4ccc5c(n4)NC(=O)CS5)CC3)c2n1.Cl`, the Inhibition in assay [1] turned out to be 90%; in assay [2], 12%; in assay [3], 13%.

Take `CC(Oc1ccc(Cl)cc1)C(=O)Nc1cc(C(F)(F)F)ccc1-n1cncn1` (stereo not drawn): the Inhibition in assay [1] is on record as 99%; in assay [2], 98%; in assay [3], 0%.

`Cn1c(N)c(C(=O)CSc2ncc(-c3ccc(F)cc3)n2Cc2ccccc2)c(=O)n(C)c1=O`: the figures for the Inhibition in assay [1], in assay [2] and in assay [3] were 88%, 66% and 11%, respectively.

On to `CCOc1cc(CC)ccc1C1CCN(CCCCNC(=O)c2ccc(NC(=O)c3ccc(Cl)cc3)cc2)CC1.Cl`, for which the Inhibition came to 100% in assay [1], 58% in assay [2] and 11% in assay [3].

On to `CC1N=C(N)N=C(N)N1OCc1ccccc1.Cl` (stereo not drawn), for which the Inhibition in assay [1] is on record as 94%; in assay [2] it was 72%; in assay [3] it was 62%.

Turning to `Cc1c(C2CCN(CCCCNC(=O)c3ccc(-c4ccc(C#N)cc4)cc3)CC2)c2ccccc2n1CCO`, the results for the Inhibition in assay [1], in assay [2] and in assay [3] were 96%, 99% and 28%, respectively.

On to `Cc1cc(F)ccc1-c1nc(Nc2ccncc2)c2ccn(C)c2n1`, for which the Inhibition stood at 89% in assay [1], 8% in assay [2] and 9% in assay [3].
